Assay results as given in PubChem BioAssay AID2101 (National Center for Advancing Translational Sciences (NCATS), 2009).
Hit rate of the full screen: of about 330,000 compounds, about 300 (0.091%) were called active. Not shown: some 4% with an inconclusive outcome. Calls come from the whole dose curve; as a rule, active = well fitted inhibition curve with a large enough effect; inconclusive = small, poorly fitted or top-dose-only effect, or effect the other way, or another doubt; inactive = no such curve, though single readings can be large or run the other way. Only a selection was taken, and actives are over-represented in it overall.

target: Lysosomal acid glucosylceramidase (Homo sapiens) (UniProt P04062); assay: qHTS Assay for Inhibitors and Activators of N370S glucocerebrosidase as a Potential Chaperone Treatment of Gaucher Disease; details: N370S GC spleen homogenate, 4MU-glucoside fluorescence; series mostly up to 59.4 µM; activity change, negative = inhibition: at the top concentration;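 for activity change, negative = inhibition: 0% = full enzyme activity and -100% = no enzyme basal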
Description: NIH Chemical Genomics Center [NCGC]
NIH Molecular Libraries Probe Production Centers Network [MLPCN]
Assay Submitter (PI): Wei Zheng
Glucocerebrosidase (GC) catalyzes the hydrolysis of beta-glucocerebroside to glucose and ceramide in lysosomes. Mutations in the glucocerebrosidase gene result in Gaucher disease, an autosomal recessive lysosomal storage disorder. Many of the mutations encountered in patients with Gaucher disease are missense alterations that may cause misfolding, decreased stability and/or mistrafficking of this lysosomal protein. […] These inhibitors include iminosugar analogs and three non-iminosugar inhibitors identified from a previous HTS of 62,000 compounds with the wild type recombinant enzyme. However, the enhancement of enzyme activity by the chaperone action of an enzyme inhibitor must be balanced against the direct inhibition of the enzyme. An enzyme activator could also function as a chaperone by binding to the enzyme and helping to correct its misfolding and mistrafficking. While activators for GC have not yet been identified, they may have better therapeutic potential than inhibitors. Therefore the discovery and development of chemical activators may provide a new strategy for the chaperone therapy.
We have optimized a new assay using N370S mutant GC derived from the spleen of a Gaucher patient. […] In addition, the MLPCN compound library has expanded, which increases the chance of finding new and better probes.
NCGC Assay Protocol Summary:
This is a fluorogenic enzyme assay with 4-methylumbelliferyl-beta-D-glucopyranoside as the substrate and N370S glucocerebrosidase from human spleen homogenate as the enzyme preparation. Upon the hydrolysis of this fluorogenic substrate, the resulting product, […] which can be detected by a standard fluorescence plate reader. Data were normalized to the controls for basal activity (without enzyme) and 100% activity (with enzyme). The AC50 values were determined from concentration-response data modeled with the standard Hill equation.
Assay buffer: 50 mM citric acid (titrated with potassium phosphate to pH 5.0), 100 mM potassium chloride, 10 mM sodium chloride, 1 mM magnesium chloride, 0.01% Tween-20.
1536-well assay protocol:
(1) Add 2 ul/well of spleen homogenate (27 ug final)
(2) Add 23 nL compounds in DMSO solution. The final titration was 0.5 nM to 58 uM.
(3) Add 2 ul of substrate (1 mM final)
(4) Incubate at 37C for 40 min.
(5) Add 2 ul stop solution (1M NaOH and 1M Glycine mixture, pH 10)
(6) Detect the assay plate in a ViewLux plate reader (PerkinElmer) with Ex=365 nm and Em=440nm.
Keywords: Glucocerebrosidase, beta-glucosidase, Gaucher Disease, pharmacological chaperone, chaperone therapy, high throughput screening, glucocerebrosidase inhibitor, MLSMR, MLSCN, NIH Roadmap, qHTS and NCGC
Potency is the fitted concentration of half-maximal effect.

Activity change, negative = inhibition, inactive:
FC(F)(F)c1ccccc1-c1cc(NCc2ccccc2)ncn1 -15.5%, CC(C)C(NC(=O)c1c(F)cccc1F)C(=O)NCc1ccncc1 (stereo unspecified) -1.03%, COc1ccc(Cl)cc1NC(=O)CN(C)CC(=O)Nc1ccc2c(c1)OCO2 -0.107%, CCN(CC)/[N+]([O-])=N/Oc1cc(O/[N+]([O-])=N/N2CCCC2CO)c([N+](=O)[O-])cc1[N+](=O)[O-] (stereo unspecified) -2.99%, COC(=O)CCc1ccccc1S(=O)(=O)N(CCC(=O)OC)Cc1ccccc1 4.9%, O=C(COc1ccccc1O)NC1CCCC1 -4.6%, Cc1ccc(NC(=O)CCC(=O)N2CCC(c3ccccc3)=N2)cc1S(=O)(=O)N1CCCCC1 2.1%, CC/C=C/C/C=C/C/C=C/CCCCCCCC(=O)OCC -5.39%, Cc1occc1-c1nnc(SCC(=O)NC2(C#N)CCCC2)n1C -17.2%, COC(=O)C(C(=O)OC)[C@@H]1CCCC(=O)C1 8.05% [at 12.8 µM], Nc1nc2c(ncn2[C@@H]2O[C@H](COP(=O)(O)OP(=O)(O)OP(=O)(O)O)[C@@H](O)C2O)c(=O)[nH]1 (stereo partly specified) 9.3%, CC1CC[C@@]23CCC4(C)[C@@]5(C)CCC6C(C)(C)C(O)CC[C@@]6(C)C5C=C[C@@]4(OC2=O)C3C1C (stereo partly specified) 17%, CN(CC(=O)Nc1cccc(F)c1)C(=O)CC1CCCC1 4.61%, COC(=O)NC(c1ccccc1)[C@]1(C(C)=O)CCCC1=O (stereo partly specified) 0.29% [at 12.8 µM], COc1ccc(-c2nc3c(c4c2C[C@H](c2ccccc2)OC4)CN(S(=O)(=O)c2c(C)noc2C)CC3)c(C)c1 -9.78% [at 12.8 µM], CCOC(=O)[C@]1(C(/C=C/c2ccco2)NC(=O)OC)CCCC1=O (stereo partly specified) 2.17% [at 12.8 µM], O=S(=O)(Nc1ccc2nc(N3CCOCC3)sc2c1)c1ccccc1 -0.448%, Cc1cc(C(C)(C)C)n2nc(C)c(-c3ccccc3)c2n1 -12.5%, C=CCOC(=O)C(C(C)=O)C(NC(=O)OC)c1ccccc1 (stereo unspecified) -15.4% [at 12.8 µM], c1ccc(Oc2ccccc2)cc1 22.7%, COc1ccc(CNC(=O)COC(=O)c2c(C)nn(-c3ccccc3)c2C)cc1OC -7.39%, CC(=O)OCCC(C)C 0.964%, CCCCCCN(C(=O)CCCCCN1C(=O)NC(c2ccc(C(F)(F)F)cc2)C(C(=O)OCc2ccccc2)=C1C)C(C(=O)NCCCC)c1ccc(OCC(=O)OC)c(C(=O)OC)c1 (stereo unspecified) 5.32%, CC(=O)Nc1ccc(S(=O)(=O)N2CCN(S(=O)(=O)c3cccs3)CC2)cc1 -3.11%, O=C1C2C(c3ccccc3)CC=CC2C(c2ccoc2)N1Cc1ccccc1 (stereo unspecified) 1.22%, CCOC(OCC)OCC -6.68%, CC(O)[C@@H](N)C(=O)O (stereo partly specified) 0.968%, CCCCC/C=C\C/C=C\C/C=C\CCCCC(=O)NCC(=O)O -1.79%, O=C(c1cnccn1)N1CCC2(CCN(Cc3cc(C(F)(F)F)cc(C(F)(F)F)c3)CC2)CC1 -12.7%, C[C@]12CC[C@@H]3C(=CCc4cc(O)ccc43)[C@@H]1CCC2=O 5.36% [at 21.6 µM], O=C(CN1CCCSc2ccccc21)N1CCN(S(=O)(=O)c2ccccc2)CC1 2.06%, O=C(NCCc1ccc(F)cc1)c1ccc(S(=O)(=O)N2CCCCC2)cc1 1.39%, C/C=C(\C)C(=O)OC1C(OC(=O)C2(C)OC2C)c2cc3ccc(=O)oc3cc2OC1(C)C (stereo unspecified) 3.71%, COC(=O)N1C(/C=C/C=C/c2ccc(OC)cc2)=Cc2ccccc2C1CC(C)=O (stereo unspecified) -10.4% [at 12.8 µM], Cc1nnc(NC(=O)c2ccc3nccnc3c2)s1, Cc1cc(C)c(C#N)c(SCC(=O)N(CC(C)C)C2CCS(=O)(=O)C2)n1 (stereo unspecified) -3.33%, Cc1ccccc1Nc1nc(N)nc(COC(=O)CCC(=O)c2ccc(F)cc2)n1 -4.41%, Cc1nc2cc(-c3ccc(F)cc3)nn2c(N2CCOCC2)c1C 3.61%, CN1CCc2nc(-c3ccccc3)c(-c3ccccc3)cc2C1 -2.21% [at 12.8 µM], O=C(Nc1cccc(C(=O)NC2CC2)c1)c1ccc(F)c(S(=O)(=O)N2CCOCC2)c1 -12%, CCc1c2c(nc3ccc(O)cc13)-c1cc3c(c(=O)n1C2)COC(=O)[C@]3(O)CC -6.54%, O=C1[C@H]2[C@H]3[C@H](O)[C@H](O)C/C(=N/OCc4ccccc4)[C@H]3CC[C@@H]2C(=O)N1Cc1ccccc1 4.77% [at 12.8 µM], O=c1cc(-c2ccc(O)cc2)oc2c([C@@H]3O[C@H](CO)[C@@H](O)[C@H](O)[C@H]3O)c(O)cc(O)c12 -9.49%, COc1ccc2[nH]cc(CCNc3ncnc4ccc(-c5ccc(C(=O)N(C)C)cc5)cc34)c2c1 -20.6%, CCOC(=O)Cc1csc(SCC(=O)Nc2ccc(C)cc2F)n1 -2.81%, CC[C@H](C)[C@H](NC(=O)[C@@H](N)CCC(=O)O)C(=O)N[C@@H](CC(C)C)C(=O)N[C@@H](CC(=O)O)C(=O)N[C@H](C(=O)N1CCC[C@H]1C(=O)N[C@@H](CO)C(=O)N[C@H](C(=O)O)[C@@H](C)O)C(C)C -6.74%, N#CCC(=O)Nc1ccc(C(=O)OCC(=O)Nc2sc3c(c2C#N)CCCC3)cc1 -1.92%, CC(=O)CC(C)C 4.41%, CCOc1[nH]n(-c2ccc(Cl)cc2)c(=O)c1C=Nc1ccc(O)cc1 -12.7%, O=[N+]([O-])c1ccc(N=Cc2c(O)ccc3ccccc23)cc1 1.71%, CC(=O)c1ccc(N2CCN(C(=O)c3ccc(Cl)c(S(=O)(=O)NC4CC4)c3)CC2)c(F)c1 -16.3%, Oc1ccc(O)c2c(O)cccc12 -3.42%, Cc1ccc(C)c(NC(=O)CN(C)C(=O)c2ccc3ncsc3c2)c1 -14.8%, CSc1ccccc1NC(=O)COC(=O)CCCOc1ccc(C)cc1 -19.4%, CC1CCCC(NC(=O)c2cc(-c3ccncc3)nc3ccccc23)C1C (stereo unspecified) -3.85%, CCOc1ccc(N(CC(=O)Nc2cccc(OC)c2)S(C)(=O)=O)cc1 2.19%, CCOc1ccc(N(CC(=O)NCc2ccc(OC)cc2)S(=O)(=O)c2c(C)noc2C)cc1 5.25%, COc1cccc(N(CC(=O)NC2CCCCCC2)S(=O)(=O)c2ccccc2)c1 -0.1%, CCCN(c1ccc(C(C)C)cc1)S(=O)(=O)c1c(C)[nH]c(=O)[nH]c1=O -1.77%, CCOc1ccc(N(CC(=O)NCCc2ccc(F)cc2)S(=O)(=O)c2ccccc2)cc1 -4.73%, COc1ccc(N(CC(=O)NC2CCCCCCC2)S(=O)(=O)c2c(C)nn(C)c2C)cc1 1.78%

Potency, active:
CCOc1ccc(N(CC(=O)Nc2ccccc2F)S(=O)(=O)c2c(C)[nH]c(=O)[nH]c2=O)cc1 3.16 µM, O=C1CC(=O)Nc2cc(S(=O)(=O)N3CCN(c4cccc(C(F)(F)F)c4)CC3)ccc2N1 14.1 µM, CCOc1ccc(N(CC(=O)NC2CCCCCC2)S(=O)(=O)c2c(C)[nH]c(=O)[nH]c2=O)cc1 2.51 µM, COc1ccc(N(CC(=O)NC2CCCCC2)S(=O)(=O)c2c(C)[nH]c(=O)[nH]c2=O)cc1 3.98 µM, COc1cc(C2C(C#N)=C(C)NC3=C2C(=O)CC(C)(C)C3)ccc1O (stereo unspecified) 10 µM
